This is an account of results in PubChem BioAssay AID485341 (National Center for Advancing Translational Sciences (NCATS), 2010).

Out of some 330,000 compounds screened, about 1,700 (0.52%) were called active. A call without a number means that no potency is given here. Calls come from the whole dose curve; as a rule, active = well fitted inhibition curve with a large enough effect; inconclusive = small, poorly fitted or top-dose-only effect; inactive = no such curve, though single readings can be large or run the other way. The full list was thinned out, with actives kept by preference.
Potency is the fitted concentration of half-maximal effect.

Chain of Beta-lactamase (Escherichia coli (strain K12)) (P00811 whole entry, looked up): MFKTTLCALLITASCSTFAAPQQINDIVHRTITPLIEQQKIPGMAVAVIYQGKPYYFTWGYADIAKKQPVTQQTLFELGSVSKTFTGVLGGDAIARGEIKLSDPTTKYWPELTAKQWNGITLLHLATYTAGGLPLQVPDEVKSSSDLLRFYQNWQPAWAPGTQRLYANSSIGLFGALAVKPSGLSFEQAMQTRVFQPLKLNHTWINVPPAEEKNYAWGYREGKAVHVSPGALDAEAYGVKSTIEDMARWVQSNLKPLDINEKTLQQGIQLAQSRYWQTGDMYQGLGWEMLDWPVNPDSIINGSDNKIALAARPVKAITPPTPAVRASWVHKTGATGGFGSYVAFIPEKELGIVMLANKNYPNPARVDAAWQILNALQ

The assay concerns the target Beta-lactamase (Escherichia coli (strain K12)) (UniProt P00811). The assay is described as follows: qHTS Inhibitors of AmpC Beta-Lactamase (assay without detergent). Note: nearly all actives have a fitted effect of over 20% in size. The conditions noted are these: AmpC nitrocefin hydrolysis, absorbance 480 nm, 0.0001% Triton; series mostly up to 57.1 µM. The protocol:
NIH Molecular Libraries Probe Production Network [MLPCN] NIH Chemical Genomics Center [NCGC] Assay Provider: Professor Brian Shoichet, UCSF Assay Overview: This aggregation profiling approach exploits the sensitivity of aggregate formation to detergent. Inhibition of b-lactamase is measured in the presence and absence of 0.01% Triton X-100. This particular assay had the prescence of 0.01% Triton X-100. See Pubchem assay "Promiscuous and Specific Inhibitors of AmpC Beta-Lactamase (assay without detergent)" for related screen. Compounds that inhibit only in the absence of detergent are considered likely promiscuous aggregators. A screen of 1,030 compounds was performed in Brian Shoichet's lab in 96-well format. AmpC activity was measured by following the absorbance at 480 nm. Nitrocefin is a chromogenic substrate: while nitrocefin is yellow (lmax 390 nm), the product of its hydrolysis is red (lmax 486 nm, 17,000 M-1). AmpC beta lactamase was provided by Shoichet Lab, UCSF.
Buffer: 20 mM phosphate buffer, pH 7.0 Triton X-100: No Detergent screen: 0.0001%, Detergent screen: 0.01%. Reagents/Controls: Buffer in columns 3 and 4 as negative control (no enzyme). 5.3 nM AmpC in columns 1, 2, 5-48. Titration of UCSF compound 9 control (from 10 mM, then 1:2) pin-transferred to column 2. Column 1 is neutral (100% activity). Assay Steps: Six uL of reagents were dispensed to 1536-well Greiner black clear bottom plates. Compounds and controls (23 nL) were transferred via Kalypsys PinTool. The plates were incubated for 15 min at room temperature, and then 2 uL of 800 uM solution of nitrocefin was added to start the reaction. The plates were immediately transferred to and read every 20 seconds for 4 min on ViewLux (Perkin-Elmer) High-throughput CCD imager using 480 nm absorbance protocol. During dispense, reagent bottles were kept submerged into 4 deg C water bath. Keywords: NIH Roadmap, MLSCN, MLI, MLSMR, qHTS, NCGC, AmpC Beta-Lactamase, Aggregation
(qHTS replaces the single test concentration by a dilution series.)
Consider `C=CCC1=C/C(=C\c2c(N)n3nc(CC(=O)N4CCOCC4)sc3nc2=O)C=C(OC)C1=O`, for which the Potency result was “inactive”.

As to `N/C(=N\S(=O)(=O)c1ccc(Cl)cc1)N1CCOCC1`, the Potency result was “inactive”.

Take `COc1ccc(C2CC(c3ccc(C)cc3)Nc3ncnn32)cc1` (configuration not stated): the Potency entry is “inactive”.

Regarding `CCOC1CS(=O)(=O)CC1OCC` (configuration not stated), the Potency entry is “inactive”.

`CCCn1nc2cc(C(=O)NCc3ccccc3)ccc2c1OCC`: the Potency result was “inactive”.

For the compound `Clc1ccc(Cl)c(Oc2ccc(Oc3nc(Cl)ccc3Cl)cc2)n1`, the Potency entry was “inactive”.

Regarding `CC1(C)C2CC=C(/C=N/NC(=O)c3ccc(Cl)cc3)C1C2` (configuration not stated), the Potency was 11.2 µM (active).

On to `Cc1ccc(NC(=O)c2cccc(S(=O)(=O)N3CCCc4ccccc43)c2)nc1`, for which the Potency entry is “inactive”.

For `O=C(Nc1ccc(S(=O)(=O)N2CCc3ccccc3C2)cc1)c1ccccc1`, the Potency result is “inactive”.

On to `Cc1ccc(-n2c(C)cc(C(=O)CSc3nnc4ccccn34)c2C)cc1`, for which the Potency result was “inactive”.

As to `Cc1cc(NC(=O)COn2nnc3ccccc32)no1`, the Potency entry is “inactive”.

On to `Cc1nc(SCC(=O)N2CC(=O)Nc3ccccc32)c2c(C)c(C)sc2n1`, for which the Potency result is “inactive”.

Consider `COc1ccc(-n2c(SCC(=O)NCc3ccco3)nnc2-c2c[nH]c3ccccc23)cc1`, for which the Potency is 3.55 µM (active).

Regarding `Cn1c2c(c(=O)n(C)c1=O)CN(Cc1ccco1)CN2`, the Potency entry is “inactive”.

On to `Cn1cccc1/C=C1\SC(=S)N(NC(=O)c2ccc(Cl)cc2)C1=O`, for which the Potency result was “inactive”.

`Clc1ccccc1-c1cc(COc2ccc3ccccc3c2)no1`: the Potency entry was “inactive”.

For the compound `O=C(NC1CCN(C(=S)NCc2ccco2)CC1)c1ccc(F)cc1`, the Potency entry is “inactive”.

Consider `O=C(O)c1ccc(/C=C2\SC(=S)N(NC(=O)c3ccc(Br)cc3)C2=O)cc1`, for which the Potency entry was “inactive”.

On to `COC(=O)c1ccc(COc2ccc(C#N)cc2)o1`, for which the Potency result was “inactive”.

Consider `CC(C)(C)OC(=O)C1=C(CO)CS[C@@H]2[C@H](NC(=O)Cc3ccccc3)C(=O)N12`, for which the Potency result is “inactive”.

For the compound `Fc1cccc(Cc2noc(CN3CCN(c4cnccn4)CC3)n2)c1`, the Potency result is “inactive”.

In the case of `CSc1ccc(S(=O)(=O)Nc2cccc(F)c2)cc1`, the Potency is 0.251 µM (active).

`CC(C)CN(C(=O)COC(=O)c1ccc(Cl)c(N)c1)c1c(N)n(Cc2ccccc2)c(=O)[nH]c1=O`: the Potency is 28.2 µM (active).

Turning to `Cc1nnc(SCC2=C(C(=O)O)N3C(=O)C(NC(=O)Cn4nc(C)c(Cl)c4C)C3SC2)s1` (configuration not stated), the Potency result is “inactive”.

On to `Cc1cc2ccccn2c1C(=O)c1cccc(F)c1`, for which the Potency result is “inactive”.

Consider `Cc1cccc(C(C)C)c1NC(=O)COC(=O)C1CC(=O)N(Cc2ccccc2)C1` (configuration not stated), for which the Potency result was “inactive”.

Consider `Cc1ccc(NC(=O)CC2C(=O)N(Cc3ccccc3)C(=S)N2NC(=O)c2cccc(F)c2)c(C)c1` (configuration not stated), for which the Potency is 31.6 µM (active).

As to `COC(=O)c1c(NC(=O)c2ccc(S(=O)(=O)N3CCOCC3)cc2)sc2c1CCN(C(C)C)C2`, the Potency result was “inactive”.

`CCC(C)Cn1c(O)cc2nn(-c3nc4ccccc4s3)c(=O)c-2c1C` (configuration not stated): the Potency was 17.8 µM (active).

With `Cc1nn(C)c(Cl)c1CN1CCC(Oc2ccc(C(=O)N3CCCC3)cc2)CC1`, the Potency result was “inactive”.

Regarding `CC(=O)C1C(c2ccc(Cl)cc2)NC(=O)NC1(O)C(F)(F)F` (configuration not stated), the Potency is 44.7 µM (active).

As to `Cc1ccc2c(c1)C(c1ccccc1)N(C(=O)c1ccc(F)cc1)CC(=O)N2` (configuration not stated), the Potency entry is “inactive”.

In the case of `Cc1ccc(C(=O)NNC(=O)c2ccc3c(c2)OCCO3)cc1`, the Potency entry was “inactive”.

As for `CN(c1ccccn1)c1ncnc2[nH]ncc12`, the Potency result was “inactive”.

Regarding `CCN1CCN(Cc2nc3c(c(=O)n(C)c(=O)n3C)n2CC(=O)c2ccccc2)CC1`, the Potency is 1.58 µM (active).

As to `O=C(COC(=O)c1cc(=O)[nH]c2ccccc12)NCc1cccc(Cl)c1`, the Potency result is “inactive”.

Regarding `COc1ccccc1NC(=O)CSc1nnc(Cc2cccn2C)n1-c1ccc(F)cc1`, the Potency is 1.41 µM (active).

Take `COc1cccc(/C=N/NC(=O)c2[nH]nc3c2CCc2ccccc2-3)c1O`: the Potency was 5.62 µM (active).

`Cc1ccc(N2C(=O)C3N=NN(CC(=O)N4N=C(c5cccc6ccccc56)CC4c4ccccc4)C3C2=O)cc1` (configuration not stated): the Potency entry was “inactive”.

In the case of `CC(C)c1nc2sc3c(c2c(=O)n1N)CC(C)(C)OC3`, the Potency result was “inactive”.

For the compound `NS(=O)(=O)c1ccc(CNC(=O)c2cccc(Oc3ccccc3)c2)cc1`, the Potency result is “inactive”.

As for `Cc1ccccc1SCC(=O)OCC(=O)N1CC(=O)Nc2ccccc21`, the Potency result is “inactive”.

As for `CSCC[C@H](NC(=O)N1CCn2c1nc1ccccc12)C(=O)NCc1ccc2c(c1)OCO2`, the Potency entry is “inactive”.

Regarding `O=c1cc(CO)oc(C(Nc2cccc(C(F)(F)F)c2)c2ccccn2)c1O` (configuration not stated), the Potency entry is “inactive”.

Turning to `O=C(N/N=C/c1cc(Cl)cc([N+](=O)[O-])c1O)C(O)(c1ccccc1)c1ccccc1`, the Potency was 10 µM (active).

For the compound `O=C(CSc1nc2ccccc2c(=O)[nH]1)Nc1nc(-c2ccc(Br)cc2)cs1`, the Potency result is “inactive”.

Take `COc1ccc(C(CC(=O)c2ccccc2)S(=O)(=O)c2ccccc2)cc1` (configuration not stated): the Potency entry is “inactive”.

In the case of `COCCN(CCOC)S(=O)(=O)c1ccc(C(=O)Nc2nc3c(s2)CCc2ccccc2-3)cc1`, the Potency result is “inactive”.

`CCOc1ccc(N2C(=O)CSC2=NC#N)cc1`: the Potency result is “inactive”.

Consider `Cc1cc(Nc2cccc(F)c2)n2ncnc2n1`, for which the Potency entry was “inactive”.

With `COc1ccccc1C(=O)COC(=O)COc1ccc(C#N)cc1`, the Potency entry was “inactive”.

For the compound `CN1C(=O)C(CC(N)=O)N(NC(=O)c2ccc(Cl)cc2)C1=S` (configuration not stated), the Potency entry was “inactive”.

Regarding `C=CS(=O)c1sc(Cl)c(N2CCOCC2)c1[N+](=O)[O-]` (configuration not stated), the Potency result is “inactive”.

As to `CCc1ccc(-n2c(=S)sc3c(=O)n(-c4ccccc4OC)c(=S)[nH]c32)cc1`, the Potency entry was “inactive”.

In the case of `CCOc1ccc(N2C(=O)CN(c3cccc4ccccc34)C2=S)cc1`, the Potency is 10 µM (active).

On to `Cc1ccc(-c2csc3nnc(SCC(=O)NCc4ccco4)n23)cc1`, for which the Potency was 0.316 µM (active).

For the compound `CCC(C)NC(=O)c1ccccc1NC(=O)c1ccccc1N(C)S(C)(=O)=O` (configuration not stated), the Potency result is “inactive”.

Take `CCOC(=O)c1c(CNCc2ccccc2F)c2sc(C)cc2n1C`: the Potency entry was “inactive”.

For the compound `Cc1cc(=O)[nH]c(SCc2cccc(F)c2)n1`, the Potency result was “inactive”.

Consider `c1nc(COc2nsnc2N2CCOCC2)cs1`, for which the Potency result is “inactive”.

As for `CCOC(=O)c1cccc(NC(=O)CN(c2ccc(C)cc2)S(=O)(=O)c2c(C)noc2C)c1`, the Potency entry is “inactive”.

For `Cc1ccc(NC(=O)CCCNC(=O)c2ccc(Cl)cc2)cc1S(=O)(=O)N1CCCCC1`, the Potency result is “inactive”.

For `O=C(NCC(c1ccco1)N1CCc2ccccc21)c1cccc(F)c1` (configuration not stated), the Potency result is “inactive”.

Turning to `O=[N+]([O-])c1ccc(N2CCN(S(=O)(=O)c3ccccc3)CC2)cc1N1CCc2ccccc2C1`, the Potency result was “inactive”.

For the compound `Cc1c(C(=O)N(C)CCc2cnn(C)c2)oc2c(F)cccc12`, the Potency entry is “inactive”.

For the compound `CC[C@]12c3[nH]c4ccc(Cl)cc4c3CCN1C(=O)[C@@H](CC(=O)NCCN1CCOCC1)C[C@@H]2C(=O)N1CCN(C(=O)C2CC2)CC1`, the Potency result was “inactive”.

Take `CCCOC(=O)c1[nH]c2c(c1C)C(=O)CC(c1cc(OC)c(OC)c(OC)c1)C2` (configuration not stated): the Potency is 2.51 µM (active).
